Measured values as given in PubChem BioAssay.
“And” between values parts separate entries of the source, which are not always exact repeats. Equal values may be shown once. The source made the active and inactive calls. Unless noted, the rule behind the calls is not given here.

Tests used:
[1] = P. berghei load reduction in hepatocytes – cell-based, HepG2, luciferase luminescence, HepG2 viability, primary screen (AID 624349; in the data active = parasite load remaining mostly below about 12%, no sharp cut-off; inactive = mostly above about 10%;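 note: 100% = mean of DMSO negative control wells on the same plate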); details: P. berghei liver stage in HepG2, luciferase luminescence, concentration not given here; parasite load remaining: stronger effect = lower value; viability: measured here: HepG2 viability without parasites
[2] = signal quenchers or enhancers, Cy5 substrate/SSB – biochemical, NIH Clinical Collection, E. coli SSB, artefact control for HCV NS3 helicase inhibitor project (AID 743268); details: Cy5-oligo bound E. coli SSB, fluorescence interference
[3] = test system: Hepatitis C virus NS3 helicase; test: blockers of NS3h binding to DNA – biochemical, fluorescence polarization, NIH Clinical Collection, primary screen (AID 743270); details: NS3 helicase binding to Cy5-dT15 DNA, stronger effect = higher value, concentration not given here
[4] = target: Single-stranded DNA-binding protein (Escherichia coli (strain K12)) (UniProt P0AGE0); test: SSB-ssDNA binding inhibitors – biochemical, fluorescence polarization, NIH Clinical Collection, counter-screen for HCV NS3 helicase inhibitor project (AID 743271; in the data active = inhibition above about 28%); details: E. coli SSB-DNA binding, stronger effect = higher value, concentration not given here
[5] = compounds distorting NS3 helicase fluorescence signal – biochemical, NIH Clinical Collection, artefact control for HCV NS3 helicase inhibitor project (AID 743272); details: fluorescence interference counterscreen, HCV NS3 helicase assay; stronger effect = lower value;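 note: HCV NS3 helicase with a Cy5 labelled single stranded DNA probe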
[6] = test system: Neuropilin-2 / VEGF-C interaction (human); test: small molecules blocking Neuropilin-2/VEGF-C interaction – biochemical, microplate binding format, z-score (AID 743281); details: microplate NRP2/VEGF-C binding assay; stronger effect = lower value
[7] = Wnt pathway potentiators raising nuclear beta-catenin – imaging, WNT3A-conditioned medium, mouse C2C12, NPC library, primary screen (AID 1117326; in the data active = nuclear beta-catenin stimulation mostly above about 4.2%, no sharp cut-off; inactive = mostly below about 10%); details: stronger effect = higher value
[8] = stimulators of insulin release from INS-1E, primary screen, cell-based, 5 mM glucose, NPC library (AID 1117329;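 active = compound raises insulin release from rat beta cells at 5 mM glucose, no numeric limit stated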); details: rat INS-1E insulin secretion, at 10 µM, stronger effect = higher value
[9] = growth inhibition of GSK3B-pretreated HCT116 cells – cell-based, CellTiter-Glo, 0.2 to 20 µM (AID 1117336;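 active = compounds lowering colon cancer cell viability after pretreatment blocking the GSK3B kinase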); details: HCT116 viability after GSK3B inhibitor, at 20 µM, stronger effect = higher value
[10] = inhibition of endothelial tube formation, primary screen, imaging, VEGF stimulated, CD31 staining, tube area, NPC library (AID 1117340;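 active = compound that reduces growth-factor-driven endothelial tube area in a mixed cell culture, no cutoff stated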); details: VEGF-stimulated ADSC/ECFC co-culture, at 10 µM, stronger effect = higher value
[11] = GLP1 release stimulators, primary, NCI-H716, NPC library (AID 1117341;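 active = compound raises GLP1 secretion from the human gut endocrine cells, with no numeric limit stated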); details: NCI-H716 cells, at 10 µM, stronger effect = higher value
[12] = HCT116 colon cancer cell growth inhibition, primary screen, CellTiter-Glo luminescence, NPC library (AID 1117342;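 active = compounds that lower survival of HCT116 colon cancer cells in the luminescence readout, no numeric limit stated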); details: at 20 µM (top of the series)
[13] = reduced SW480 viability measured with CellTiter-Glo, NPC library, primary (AID 1117343;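 active = compounds that lower viability of the colon cancer cells in the luminescence readout, with no numeric limit stated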); details: CellTiter-Glo luminescence; at 20 µM (top of the series)
[14] = NPC library primary testing for decreased DLD-1 cell viability via CellTiter-Glo (AID 1117346;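 active = compounds that lower survival of DLD-1 colon cancer cells in the luminescence readout, no cutoff given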); details: DLD-1 viability, CellTiter-Glo luminescence; at 20 µM (top of the series)

CC(C)c1ccc2oc3nc(N)c(C(=O)O)cc3c(=O)c2c1
67.7%: viability [1]
-1.6%: nuclear beta-catenin stimulation ([7]; stimulation, at 2 µM)
inactive: parasite load remaining [1] 196% | fluorescence ratio [2] 1.01 | inhibition [3] 2.77% | inhibition [4] 6.06% | fluorescence ratio [5] 0.99 | z-score [6] 0.737 | nuclear beta-catenin stimulation ([7]; at 10 µM) 0.2% | insulin secretion stimulation [8] 3.2% | viability decrease [9] 8.7% | tube area decrease [10] 0% | GLP1 secretion stimulation [11] 0.3% | inhibition of viability [12] -17% | viability decrease (inhibition) [13] 17.9% | viability decrease (inhibition) [14] -27.9%

COc1ccc(C(=O)NCc2ccc(OCCN(C)C)cc2)cc1OC
inactive: parasite load remaining [1] 97.5% and 24.6% | fluorescence ratio [2] 1.04 | inhibition [3] 1.19% | inhibition [4] 2.98% | fluorescence ratio [5] 1.05 | z-score [6] -0.08 | nuclear beta-catenin stimulation ([7]; at 10 µM) -0.3% | insulin secretion stimulation [8] 0.75% | viability decrease [9] -2.9% | tube area decrease [10] 4.2% | GLP1 secretion stimulation [11] -0.4% | inhibition of viability [12] 7% | viability decrease (inhibition) [13] -4.6% | viability decrease (inhibition) [14] -7.9%
80.4% and 69%: viability [1]
1%: nuclear beta-catenin stimulation ([7]; stimulation, at 2 µM)

CCc1nn(CCCN2CCN(c3cccc(Cl)c3)CC2)c(=O)n1CCOc1ccccc1
58.6% and 64.5%: viability [1]
active: viability decrease [9] 67.2% | inhibition of viability [12] 85.7% | viability decrease (inhibition) [13] 91.5% | viability decrease (inhibition) [14] 81.3%
3%: nuclear beta-catenin stimulation ([7]; stimulation, at 2 µM)
inactive: parasite load remaining [1] 9.1% and 13.5% | fluorescence ratio [2] 0.98 | inhibition [3] -1.19% | inhibition [4] 3.75% | fluorescence ratio [5] 0.99 | z-score [6] 0.854 | nuclear beta-catenin stimulation ([7]; at 10 µM) -1% | insulin secretion stimulation [8] -1.1% | tube area decrease [10] 30.7% | GLP1 secretion stimulation [11] -2.9%

O=C1[C@H]2CCCC[C@H]2C(=O)N1CCCCN1CCN(c2nsc3ccccc23)CC1
inactive: parasite load remaining [1] 42.7% | fluorescence ratio [2] 1 | inhibition [3] 0.4% | inhibition [4] -2.41% | fluorescence ratio [5] 0.96 | z-score [6] -0.553 | nuclear beta-catenin stimulation ([7]; at 10 µM) 10.9% | insulin secretion stimulation [8] 5.5% | tube area decrease [10] 25.8% | GLP1 secretion stimulation [11] 9%
active: viability decrease [9] 70.3% | inhibition of viability [12] 88.1% | viability decrease (inhibition) [13] 115% | viability decrease (inhibition) [14] 99.8%
1%: nuclear beta-catenin stimulation ([7]; stimulation, at 2 µM)
60.1%: viability [1]

OCc1cccnc1
inactive: parasite load remaining [1] 56.9% | fluorescence ratio [2] 0.93 | inhibition [3] -1.09% | inhibition [4] -1.18% | fluorescence ratio [5] 0.87 | z-score [6] -0.624 | nuclear beta-catenin stimulation ([7]; at 10 µM) 0.5% | insulin secretion stimulation [8] -1.9% | viability decrease [9] -11.1% | tube area decrease [10] -10% | GLP1 secretion stimulation [11] 1.4% | inhibition of viability [12] -9.5% | viability decrease (inhibition) [13] -6.5% | viability decrease (inhibition) [14] 7.3%
66.4%: viability [1]
1%: nuclear beta-catenin stimulation ([7]; stimulation, at 2 µM)

Nc1nc(N)nc(-c2cc(Cl)ccc2Cl)n1
129% and 67.5%: viability [1]
inactive: parasite load remaining [1] 141% and 22.8% | fluorescence ratio [2] 1.05 | inhibition [3] -1.19% | inhibition [4] 2.21% | fluorescence ratio [5] 1.02 | z-score [6] 0.00875 | nuclear beta-catenin stimulation ([7]; at 10 µM) 0.6% | insulin secretion stimulation [8] 2% | viability decrease [9] 20.3% | tube area decrease [10] -11.3% | GLP1 secretion stimulation [11] -1.2% | inhibition of viability [12] -27.9% | viability decrease (inhibition) [13] -12.5% | viability decrease (inhibition) [14] -18.2%
0.3%: nuclear beta-catenin stimulation ([7]; stimulation, at 2 µM)

COc1cc(OC)c(C(=O)CCCN2CCCC2)c(OC)c1
0.3%: nuclear beta-catenin stimulation ([7]; stimulation, at 2 µM)
95.2% and 73.3% and 68.5%: viability [1]
inactive: parasite load remaining [1] 144% and 82.2% and 102% | fluorescence ratio [2] 1.02 | inhibition [3] -3.56% | inhibition [4] -3.95% | fluorescence ratio [5] 0.97 | z-score [6] -0.505 | nuclear beta-catenin stimulation ([7]; at 10 µM) 1.1% | insulin secretion stimulation [8] -1% | viability decrease [9] -39.3% | tube area decrease [10] 17.2% | GLP1 secretion stimulation [11] 0.3% | inhibition of viability [12] -8% | viability decrease (inhibition) [13] 0.7% | viability decrease (inhibition) [14] -31.7%

Clc1ccc2c(c1)CCc1cccnc1C2=C1CCNCC1
-0.9%: nuclear beta-catenin stimulation ([7]; stimulation, at 2 µM)
inactive: parasite load remaining [1] 48.1% and 27.5% and 15.2% | fluorescence ratio [2] 1 | inhibition [3] -2.84% | inhibition [4] -3.54% | fluorescence ratio [5] 1 | z-score [6] 1.87 | nuclear beta-catenin stimulation ([7]; at 10 µM) 0.3% | tube area decrease [10] 9.9% | viability decrease (inhibition) [14] 30%
active: insulin secretion stimulation [8] 37.7% | viability decrease [9] 50.4% | GLP1 secretion stimulation [11] 21.1% | inhibition of viability [12] 55.5% | viability decrease (inhibition) [13] 97.8%
92% and 56.9% and 74%: viability [1]
